Compound activity: PubChem, several laboratories
Most compounds without a hit are left out; they make up all but 1.3% or so of the library.
Beta2AR agonist – human beta-2 adrenergic receptor agonism by FAP; P07550; Am2.2-beta2AR cells, FAP receptor internalization, flow cytometry; response, % (test concentration not listed); 340,000 tested, 0.43% active; AID 504454;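 active = response above a set limit, near 3 SD of response in nonfluorescent compounds, cut at about 42% in these data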
GRK2 aptamer HTS – human GRK2 inhibition via aptamer displacement; bead flow cytometry, FAM-aptamer displacement from GRK2; inhibition of aptamer binding, % at 10 µM; 330,000 tested, 0.59% active;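 active = inhibition of aptamer binding above 40%, roughly 3 SD of noise, on plates passing a quality check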;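 also: median bead fluorescence of bound FAM aptamer so fluorescent compounds give negative values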
A1 inh – inhibitors of the anti-apoptotic protein A1, read as caspase activation. caspase activation, % (concentration not given with the values). 330,000 tested, 0.066% active. MEF A1-2A-BIM cells, Caspase-Glo 3/7 luminescence, 3 h; percent of clofoctol response, vehicle zero;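 active = over half of replicate activation scores above 10%, or exactly half above 10 with the replicate mean above 10; inconclusive = replicate mean below 10 yet half the replicates above 10; inactive = over half of replicates below 10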
NTR1 agonist – activates human neurotensin receptor 1. P30989. NTR1-U2OS beta-arrestin-GFP spot imaging, agonist mode. activation, % at 20 µM. 330,000 tested, 0.17% active. AID 493036;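 active = activation at or above 40% of the spot to cytoplasm intensity ratio, with at least 20 cells analyzed; inconclusive = wells under 20 cells, flagged as cytotoxic or low count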;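 also: 0% = DMSO without peptide and 100% = 100 nM NTR1 peptide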
Target sequence (P30989 whole entry, looked up): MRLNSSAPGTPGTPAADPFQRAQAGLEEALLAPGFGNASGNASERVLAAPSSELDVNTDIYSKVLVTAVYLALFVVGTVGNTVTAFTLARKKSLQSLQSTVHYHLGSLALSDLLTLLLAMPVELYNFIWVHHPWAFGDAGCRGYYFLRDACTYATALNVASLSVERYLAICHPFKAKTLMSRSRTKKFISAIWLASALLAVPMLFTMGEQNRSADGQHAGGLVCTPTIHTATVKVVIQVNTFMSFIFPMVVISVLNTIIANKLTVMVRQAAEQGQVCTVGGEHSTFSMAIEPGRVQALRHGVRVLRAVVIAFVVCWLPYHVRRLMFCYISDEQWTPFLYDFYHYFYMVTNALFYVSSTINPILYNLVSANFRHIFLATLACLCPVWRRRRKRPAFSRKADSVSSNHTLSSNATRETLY
VLA-4 inh – inhibition in a human VLA-4 binding assay; P13612; VLA-4 expressing cells, ligand binding flow cytometry; inhibition, % (about 7 µM as worked out from the volumes in the protocol); 330,000 tested, 0.2% active; in the data active = inhibition above about 50%
* = called active by the depositor; ? = inconclusive; · = no result given.

SMILES	Beta2AR agonist	GRK2 aptamer HTS	A1 inh	NTR1 agonist	VLA-4 inh
CC(C)(C)N(Cc1ccccc1)C(=O)COC(=O)/C=C/c1ccc2c(c1)OCO2	0.3	0.0	0.4	-1.9	10.0
Cc1c(Br)c(C(=O)N2CCc3ccccc32)nn1C	-12.6	0.0	-6.3	0.8	36.3
CSc1nsc(/C=C/Nc2ccc(F)cc2F)c1C#N	9.1	98.0*	0.2	-2.3	-0.7
Cc1ccc(C(=O)N2CCCC(C(=O)Nc3cccc(-c4ccc(F)cc4)c3)C2)cn1 (stereo unspecified)	21.8	2.0	0.1	0.1	-0.5
CC(C)(C)N(Cc1ccccc1)C(=O)COC(=O)CNC(=O)c1ccco1	-1.0	2.0	15.8*	-1.3	0.3
CC(=O)c1c(C)[nH]c(C(=O)COC(=O)Cc2ccccc2F)c1C	58.7*	1.0	1.4	-1.7	-7.9
C=CC#CC[N+]1(CC#Cc2ccccc2)CCOCC1	72.0*	·	·	·	·
Cc1ccc(C)c(C(C)NC(=S)NCc2ccc(F)cc2)c1 (stereo unspecified)	13.3	0.0	-0.1	4.8	4.4
c1ccc(Cc2nn3c(Cn4nnc5ccccc54)nnc3s2)cc1	2.6	0.0	21.2*	1.5	-6.9
Cc1cccc(CS(=O)(=O)c2ncc(Cl)c(C(=O)Nc3nnc(C(C)C)s3)n2)c1	19.6	2.0	8.1*	0.7	14.5
CCC(Oc1ccccc1)C(=O)Nc1nnc(S(=O)(=O)N2CCCCC2)s1 (stereo unspecified)	10.6	1.0	-0.8	0.8	6.5
CC(C)c1ccc(-c2nn(-c3ccccc3)cc2C(=O)NCC2CCCO2)cc1 (stereo unspecified)	-7.3	2.0	0.0	1.5	2.2
COc1ccc(OC)c(NC(=O)COC(=O)c2cc3c(s2)CCC3)c1	6.8	42.0*	1.5	4.9	6.2
Cc1cc(C)nc(SCC(=O)NCc2ccco2)n1	3.3	4.0	0.1	-0.6	5.5
CCCc1nc2c(=O)n(C)c(=O)nc-2n(C)n1	80.0*	·	·	·	·
COc1ccc(-c2oc3cccnc3c2/C=C/c2ccc(OC)c(OC)c2)cc1	-0.3	0.0	0.0	0.0	-22.4
Cc1cccc(NC(=O)CNC(=O)c2cccc(-n3cccc3)c2)c1C	-3.9	50.0*	0.4	-0.8	12.0
CC(C)(C)c1nn(-c2ccccc2)c2[nH]c(=O)c(C=O)cc12	55.4*	0.0	-0.1	3.0	2.6
N#Cc1cccc(NS(=O)(=O)c2ccc(S(=O)(=O)N3CCOCC3)cc2)c1	0.7	0.0	1.0	-1.2	0.0
CC(C)Oc1ccc(/C=C/C(=O)NCC2COc3ccccc3O2)cc1 (stereo unspecified)	58.4*	0.0	-1.0	-0.3	6.5
COc1cc(/C=N/N=C(N)N)ccc1OCc1ccc(Cl)cc1	37.9	0.0	0.4	4.4	8.3
O=C(/C=C/c1cccnc1)/C=C/c1cccnc1	67.5*	·	·	·	·
COCC1CCCN(C(=O)c2cc(COc3cncc(Cl)c3)on2)C1 (stereo unspecified)	-4.0	6.0	0.2	-0.3	19.6
CN1CCN(CCCNC(=O)c2ccc(/C=C3\Sc4ccccc4N(Cc4ccc(F)cc4)C3=O)cc2)CC1	98.8*	·	·	·	·
CC(C)NC(=O)COC(=O)c1cc(=O)[nH]c2ccccc12	10.2	0.0	0.2	-1.7	4.4
SMILES	Beta2AR agonist	GRK2 aptamer HTS	A1 inh	NTR1 agonist	VLA-4 inh
CC1CC(C)CN(C(=O)c2ccc(-c3ccc([N+](=O)[O-])cc3)o2)C1 (stereo unspecified)	26.5	2.0	10.1*	38.1	-0.1
COc1ccc(C(=O)N=C2SC3CS(=O)(=O)CC3N2c2ccc(N(C)C)cc2)cc1OC (stereo unspecified)	54.3*	0.0	-1.1	-1.3	7.8
O=C(CN1CCCC1c1cccs1)N1CCN(S(=O)(=O)c2cccc(F)c2)CC1 (stereo unspecified)	-1.1	0.0	·	-1.1	-7.6
COc1ccc2cc3c(N)nn(C(=O)Cc4ccccc4OC)c3nc2c1	10.0	4.0	-0.2	10.6	40.1
O=C(NC1=NCCS1)c1ccc(N2CCCC2=O)cc1	47.7*	8.0	-0.1	-0.5	6.5
CC(C)(C)c1nn(-c2ccccc2)c2nc(Cl)c(C=O)cc12	1.0	2.0	-1.1	1.0	0.0
O=C(N/N=C/c1ccc(OC(=O)c2ccc3c(c2)OCO3)cc1)c1cncc(Br)c1	51.6*	0.0	-0.1	1.0	-0.4
C[C@]12c3[nH]c4ccccc4c3CCN1C(=O)C(CC(=O)NCCc1ccccn1)C[C@@H]2C(=O)N1CCOCC1 (stereo partly specified)	7.1	81.0*	0.2	2.4	23.6
CCCN(CC(=O)Nc1ccccc1C)C(=O)C1CC(=O)N(c2ccc(C)cc2)C1 (stereo unspecified)	2.2	·	·	-0.6	·
COc1cc2c(cc1OC)C(C)N(C(C)=O)CC2 (stereo unspecified)	3.2	0.0	0.0	0.7	8.7
COc1ccc2c(C)cc(SCC(=O)Nc3nsc(-c4ccc(C)cc4)n3)nc2c1	1.6	45.0*	-0.9	12.3	-3.4
Cc1cccc(C(=O)Nc2ccc(C(=O)/C=C/c3cccnc3)cc2)c1	79.6*	2.0	-2.8	·	13.3
O=c1c(Cl)c(Cl)cnn1Cc1ccccc1Cl	·	0.0	8.3*	·	-3.5
O=C1CCC(/C=C/c2ccccc2)=NN1Cc1ccc(Cl)c(Cl)c1	-7.2	2.0	-0.9	4.9	19.6
CCN(C(=O)CSc1nnc(COc2cccc(C)c2)o1)c1nc(C)cs1	-0.1	0.0	-0.1	-0.2	-1.1
CC(C)(C)[C@H]1COC(=O)[C@H](NC(=O)OCC2c3ccccc3-c3ccccc32)C/C=C\C[C@@H](CC(=O)N[C@H](CO)Cc2ccccc2)C(=O)N1	-4.3	97.0*	0.4	-0.2	20.0
CC(Sc1nnnn1-c1ccccc1)C(=O)Nc1ccccc1-c1ccccc1 (stereo unspecified)	1.0	1.0	0.8	3.4	2.4
O=C(Sc1n[nH]c(=O)[nH]c1=O)c1ccccc1	-18.2	·	·	·	·
CN=c1scc(-c2ccccc2F)n1/N=C/c1ccc(O)c(O)c1O	101.1*	·	·	·	·
CN(C)CCCN(C(=O)c1ccc(S(=O)(=O)N2CCOCC2)cc1)c1nc2cc3c(cc2s1)OCO3	3.2	0.0	0.6	0.7	4.7
O=C1CC(NS(=O)(=O)c2cccnc2)CN1c1cccc(F)c1 (stereo unspecified)	4.8	0.0	0.4	-1.4	4.6
CC(=O)N1c2ccc(S(=O)(=O)NCCC(=O)NCCc3ccc(C)cc3)cc2CC1C (stereo unspecified)	-2.2	5.0	0.4	2.8	12.9
CC1CCN(C(=O)COC(=O)/C=C/c2ccco2)CC1	-7.2	51.0*	-0.8	1.5	1.8
